Shiga toxin inh – Shiga toxin inhibition; AID 2315; inhibition, % at 38.7 µM; Vero cells, Shiga toxin protein synthesis inhibition reporter; 9.2% of 290,000 active; in the data active = inhibition mostly above about 28%, no sharp cut-off; inactive = mostly below about 43%
Pf growth 96h – inhibits malaria parasite growth, 96 h; P. falciparum luciferase reporter growth, 96 h; 6.9% of 320,000 active; Potency, µM (doses to about 28.7 µM), usual class: inhibitors; AID 504834
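Two parasite generations (96 h, 37 C, 5% CO2) of compound exposure in infected erythrocytes (0.05% parasitemia, 2% hematocrit). Luciferase-reporter P. falciparum; decreased luminescence indicates inhibited growth, aimed at apicoplast-acting delayed death.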
CHX counter – counter-screen hit for Shiga toxin inhibitors, cycloheximide; cell reporter, cycloheximide protein synthesis inhibition counterscreen; max response, %; 12% of 300,000 active; in the data active = max response mostly above about 13%, no sharp cut-off; inactive = mostly below about 14%; note: read at 38.3 µM for the half of the compounds with a filed dose
HCMV inh – blocks human cytomegalovirus replication. HFF cells, HCMV-luciferase reporter, 72 h; stronger effect = lower value. activity change, negative = inhibition, % at 57.5 µM. 4.5% of 410,000 active. AID 1259415; in the data active = activity change below about -60%; inconclusive = no clear call, values can overlap the other calls; inactive = above about -39%
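Luciferase read-out from HCMV-luciferase-infected HFFs (MOI 1 PFU/cell) 72 h post infection at 37C; compounds added after 16 h cell attachment; activity normalized between buffer-only basal and Salinomycin (10uM) inhibitor controls.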
Pf growth 48h – P. falciparum growth inhibition at 48 hours (one generation). AID 504832. Potency, µM (series often up to 28.7 µM), actives largely listed as inhibitors. 5.9% of 310,000 active. P. falciparum luciferase growth in erythrocytes, 48 h
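Growth was read as firefly luciferase luminescence after a 48 h, 37 C, 5% CO2 exposure of compounds to reporter-bearing P. falciparum cultures (0.1% parasitemia, 2% hematocrit final) in Albumax-supplemented RPMI 1640.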
Each line names hits and unclear results; the compound was inactive in the other large screens; ! = not confirmed by another sample. Hits are enriched below; roughly 20% of the tested compounds scored in any of these assays. Unless noted, calls come from the whole dose curve; as a rule, active = well fitted inhibition curve with a large enough effect; inconclusive = small, poorly fitted or top-dose-only effect, or another doubt; inactive = no such curve, though single readings can be large or run the other way.

CCCOc1ccc(CNC(=O)CCCN2C(=O)CSc3c2c(C)nn3-c2ccccc2)cc1	none (no result: Shiga toxin inh, Pf growth 96h, CHX counter, Pf growth 48h)
COc1ccc(NC(=O)c2ccc3c(c2)N(C)CCS3)cc1	Shiga toxin inh 67, Pf growth 96h inconclusive, CHX counter 59
CSc1n[nH]c(NCc2ccc(Cl)cc2)n1	Shiga toxin inh 51, CHX counter 15
CCOC(=O)N1CCc2c(sc(NC(=O)Cc3ccccc3)c2C(=O)c2ccc(OC)cc2)C1	Pf growth 96h inconclusive, Pf growth 48h 5.2µM
CCc1ccc(CNC(=O)C2Cc3cc(S(=O)(=O)N4CCCC4)ccc3N2C(C)=O)cc1 (centres undefined)	Pf growth 96h inconclusive
CCC(=O)Nc1ccc(NC(=O)c2ccccc2Cl)nc1	Pf growth 96h inconclusive, CHX counter 21.3
CCOc1ccc(C(=O)Nc2c(C(=O)Nc3ccccc3F)oc3ccccc23)cc1OCC	none (no result: Shiga toxin inh, Pf growth 96h, CHX counter, Pf growth 48h)
CCOc1ccc(S(=O)(=O)N2CCOCC2)cc1NC(=O)C1CSC2(C)CCC(=O)N12 (centres undefined)	HCMV inh inconclusive (no result: Shiga toxin inh, CHX counter)
CCOC(=S)SSC(=S)OCC	none (no result: Shiga toxin inh, CHX counter, HCMV inh)
CC(C)CNC(=O)C1(C)CCCN1C(=O)CCc1cccs1 (centres undefined)	none (no result: Shiga toxin inh, Pf growth 96h, CHX counter, Pf growth 48h)
CCOc1ccc(-n2c(=O)c3c4c(sc3n(CC(=O)Nc3cccc(C(F)(F)F)c3)c2=O)CCCCC4)cc1	none (no result: Shiga toxin inh, Pf growth 96h, CHX counter, Pf growth 48h)
CCN(CC)c1nn2c(=O)c(C(=O)NCc3ccc(N(C)C)cc3)cnc2s1	none (no result: Shiga toxin inh, Pf growth 96h, CHX counter, Pf growth 48h)
CCn1c(N2CCN(C(=O)C34CC5CC(CC(C5)C3)C4)CC2)nc2ccccc21	Pf growth 48h 13µM (no result: Pf growth 96h, HCMV inh)
C/C(=N\OCC(=O)NC12CC3CC(CC(C3)C1)C2)c1cc2ccccc2o1	Pf growth 96h inconclusive, CHX counter 18
O=C(CNC(=O)c1cccs1)OCC(=O)c1ccc([N+](=O)[O-])cc1	HCMV inh -65
COc1ccc(/C=C2/SC(=S)N(CCCC(=O)Nc3ccc(O)cc3)C2=O)cc1	Shiga toxin inh 94, Pf growth 96h inconclusive, CHX counter 51, HCMV inh -100, Pf growth 48h inconclusive
CCOCCc1nn2c(=O)cc(COC(=O)c3ccc(NC(=O)c4cccs4)cc3)nc2s1	none (no result: Shiga toxin inh, Pf growth 96h, CHX counter, Pf growth 48h)
C=C(C)c1cccc(C(C)(C)NC(=O)NCc2cccnc2)c1	Pf growth 96h inconclusive
CN1CCN(CC#Cc2ccccc2)CC1CCO (centres undefined)	Pf growth 96h 4.1µM
CN(C)C1=NC[C@H](Cc2ccccc2)N1CCC1CCCC1	Pf growth 96h inconclusive, Pf growth 48h 10µM (no result: Shiga toxin inh, CHX counter)
CCOC(=O)N1CCC(N(CCN(C)C)C(=S)Nc2cccc(OC)c2)CC1	Pf growth 96h 7.38µM
COc1ccc(-c2cccc(C3CC=CC4C3C(=O)N(Cc3ccccc3)C4c3ccc(C(F)(F)F)cc3)c2)cc1 (centres undefined)	Pf growth 96h 7.38µM, HCMV inh -67.3, Pf growth 48h 6.57µM
CN(Cc1ccccc1Cl)C(=O)C1CCC(=O)N(C2CCCCCC2)C1 (centres undefined)	CHX counter 14, Pf growth 48h inconclusive
Cc1ccccc1Nc1c(-c2ccsc2)nc2c(C)cccn12	HCMV inh -84.4 (no result: Shiga toxin inh, Pf growth 96h, CHX counter, Pf growth 48h)
O=C(/C=C/c1c(F)cccc1Cl)Nc1ncccn1	Shiga toxin inh 61.1, Pf growth 96h inconclusive, CHX counter 56.8
CC(=O)COc1ccc2c3c(c(=O)oc2c1C)CCCCC3	Shiga toxin inh 64, Pf growth 96h inconclusive, CHX counter 19, HCMV inh inconclusive
O=C(CN1CCN(S(=O)(=O)c2ccc(F)cc2)CC1)Nc1ccnn1C1CCCC1	Pf growth 48h inconclusive (no result: Shiga toxin inh, CHX counter)
O=C(N/N=C/c1cccnc1)c1cccc(NC(=O)c2ccc(Cl)cc2)c1	Pf growth 48h inconclusive (no result: HCMV inh)
Cc1ccc2nc(CN3CCN(S(=O)(=O)c4ccc(C(C)C)cc4)CC3)oc2c1	none (no result: Shiga toxin inh, Pf growth 96h, CHX counter, Pf growth 48h)
COc1cccc(CNC(=O)CSC2=Nc3ccccc3C3=NC(C)C(=O)N23)c1OC (centres undefined)	none (no result: Shiga toxin inh, Pf growth 96h, CHX counter, Pf growth 48h)
Clc1ccc(N2CCN(c3nc4nonc4nc3N3CCSCC3)CC2)nc1	none
O=c1[nH]c2ccc(S(=O)(=O)N3CCN(S(=O)(=O)c4ccc5c(c4)OCCO5)CC3)cc2[nH]c1=O	none (no result: Pf growth 96h, HCMV inh, Pf growth 48h)
Nn1c(SCC(=O)Nc2ccc3c(c2)OCCO3)nncc1=O	Shiga toxin inh 31, CHX counter 16
COc1cc(C(=O)NCCOc2cc(C)cc(C)c2)c(Br)c(OC)c1OC	Pf growth 96h 13µM
Cc1cc(C)c(S(=O)(=O)N/N=C/c2ccc([N+](=O)[O-])o2)c(C)c1	none
COc1ccccc1CC1CC(=O)N(c2ccccc2)C1=O (centres undefined)	Pf growth 96h 9.28µM
O=C(Cn1c(=O)n(Cc2ccc3c(c2)OCO3)c(=O)c2ccccc21)Nc1cccc(Cl)c1	none (no result: Shiga toxin inh, Pf growth 96h, CHX counter, Pf growth 48h)
O=C(N/N=C/c1cccs1)c1cccc(S(=O)(=O)Nc2ccc(Cl)cc2)c1	HCMV inh -64.7
COc1cccc(N=CC2=C(O)CCCC2=O)c1	CHX counter 30.5
CCOC(=O)C1(Cc2cccc(Cl)c2)CCCN(C(=O)c2cc(C)[nH]n2)C1 (centres undefined)	Pf growth 48h inconclusive
CCCc1cc(NCCCCO)n2c(nc3ccccc32)c1C#N	Pf growth 96h 3.3µM, Pf growth 48h 9.3µM
O=[N+]([O-])c1ccc(/C=C/c2ccc3cccc([N+](=O)[O-])c3n2)cc1	CHX counter 22, HCMV inh inconclusive
Cc1ccc(-c2nc3ccccc3[nH]2)cc1NC(=O)c1ccc2c(c1)OCO2	Pf growth 96h inconclusive, CHX counter 14, Pf growth 48h inconclusive
O=C(C[C@H]1C(=O)N(Cc2cccnc2)C[C@@H]1Cc1ccccc1)Nc1ccc(Br)cc1	none (no result: Shiga toxin inh, Pf growth 96h, CHX counter, Pf growth 48h)
O=C(c1ccccc1)c1ccc2c(c1)OCCOCCOCCO2	Shiga toxin inh 49, CHX counter 14
O=C(CCCN1C(=O)/C(=C\c2cccs2)SC1=S)Nc1ccccc1O	HCMV inh -93 (no result: Shiga toxin inh, Pf growth 96h, CHX counter, Pf growth 48h)
